Records with an inconclusive call do not appear. The source made the active and inactive calls. Calls come from the whole dose curve; as a rule, active = well fitted curve in the direction sought with a large enough effect; inconclusive = small, poorly fitted or top-dose-only effect, or another doubt; inactive = no such curve, though single readings can be large; an effect the other way counts as inactive or inconclusive.
Legend:
[1] = qHTS to identify inhibitors of the type 1 interferon - major histocompatibility complex class I in skeletal muscle: primary screen against the NCATS Pharmaceutical Collection (AID 1347407);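 note: luminescence of HiBiT knocked into endogenous HLA-B as interferon-induced MHC class I level; % is set by controls: 0 for no effect and ±100 for the full control effect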
Procedure, shortened: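 Cells were seeded with 4 ng/ml IFN-beta, incubated 1 h, then dosed with compounds over eight 1:5 steps up to 46 uM final. After 24 h at 37 C, HiBiT lytic reagent was added and luminescence read after 10 min lysis in the dark.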

[2] = target: Protein phosphatase 1D (Homo sapiens) (UniProt O15297); experiment: RapidFire Mass Spectrometry qHTS Assay for Modulators of WT P53-Induced Phosphatase 1 (WIP1) (AID 1347424);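 note: amount of dephosphorylated VEPPL-S-QETFS peptide product formed by WIP1; series mostly up to about 63 µM; plate controls were DMSO wells for no effect and GSK830371 inhibitor control at 10 µM for full effect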
Chain of Protein phosphatase 1D (Homo sapiens) (O15297 whole entry, looked up): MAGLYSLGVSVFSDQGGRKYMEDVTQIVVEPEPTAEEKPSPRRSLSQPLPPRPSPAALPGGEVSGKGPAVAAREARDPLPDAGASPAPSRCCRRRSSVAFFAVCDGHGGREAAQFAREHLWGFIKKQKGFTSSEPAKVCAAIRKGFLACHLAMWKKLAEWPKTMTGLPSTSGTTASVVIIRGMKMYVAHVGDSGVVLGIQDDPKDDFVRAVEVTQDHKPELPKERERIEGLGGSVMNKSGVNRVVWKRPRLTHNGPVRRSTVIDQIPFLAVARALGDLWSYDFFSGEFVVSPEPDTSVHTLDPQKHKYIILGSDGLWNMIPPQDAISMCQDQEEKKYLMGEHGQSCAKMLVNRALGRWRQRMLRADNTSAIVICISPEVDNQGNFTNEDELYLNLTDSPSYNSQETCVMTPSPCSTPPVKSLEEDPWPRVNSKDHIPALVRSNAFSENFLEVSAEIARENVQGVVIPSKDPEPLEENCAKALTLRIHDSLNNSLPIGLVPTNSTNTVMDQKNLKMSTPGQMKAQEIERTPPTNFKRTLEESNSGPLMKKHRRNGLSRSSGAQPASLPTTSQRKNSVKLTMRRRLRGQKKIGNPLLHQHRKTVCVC
Procedure, shortened: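 10 nM WIP1 preincubated with compounds 1 hr at room temperature in pH 7.5 Tris buffer with 30 mM MgCl2, 1 mM TCEP; 2 uM VEPPL-pS-QETFS phosphopeptide for 5 min, formic acid quench; dephosphorylated product quantified by RapidFire MS against labelled standard.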

[3] = target: Protein phosphatase 1D (Homo sapiens) (UniProt O15297); experiment: Rhodamine-PBP qHTS Assay for Modulators of WT P53-Induced Phosphatase 1 (WIP1) (AID 1347425); note: % of control where 0% means no effect
Procedure, shortened: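 The read-out is the change in Rhodamine-PBP fluorescence (f1 - f0, ex 525/em 598 nm) as Pi is released, read each minute for 11 min. Final reaction: 5 nM WIP1, 10 uM phosphopeptide VEPPL-pS-QETFS, 10 uM Rh-PBP, 50 mM Tris-HCl pH 7.5, 30 mM MgCl2. Compound was preincubated with enzyme for 1 hour at room temperature.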

[4] = Primary qHTS for inhibitors of La Crosse Virus (LACV) - induced cell death in SH-SY5Y cells (AID 1508616);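 note: top concentration of the series differs between compounds; 0% = infected DMSO wells and 100% = uninfected DMSO wells; higher means more rescue of cells from virus-induced death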
Procedure, shortened: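 Luminescent ATP readout (ATPLite 1step, 5 min room temperature) measured rescue from LACV-induced death after 6 days of infection at 0.01 MOI; normalized to infected DMSO wells and uninfected DMSO wells.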

[5] = target: Calcium and integrin-binding protein 1 (Homo sapiens) (UniProt Q99828); experiment: Primary qHTS for Identification of Calcium Integrin Binding Protein 1 (CIB1) Competitor (AID 1508620);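 note: GST tagged CIB1 binding a fluorescein labelled alphaIIb integrin peptide tracer; top concentration of the series differs between compounds; % is set by controls: 0 for no effect and ±100 for the full control effect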
Chain of Calcium and integrin-binding protein 1 (Homo sapiens) (Q99828 whole entry, looked up): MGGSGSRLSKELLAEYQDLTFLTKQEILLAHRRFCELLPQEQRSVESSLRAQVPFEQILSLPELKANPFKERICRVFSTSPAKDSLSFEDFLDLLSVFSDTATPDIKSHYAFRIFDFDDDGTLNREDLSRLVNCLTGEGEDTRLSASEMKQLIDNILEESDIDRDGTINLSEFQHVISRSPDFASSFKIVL
Procedure, shortened: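 Fluorescence polarization competition: GST-tagged CIB1 (1 uM final) preincubated with compound 15 min at room temperature, then FITC-labelled alphaIIb peptide (100 nM final) added. After 15 min at room temperature, polarization read at Ex 480/Em 540.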

[6] = qHTS for inhibitors of adenylyl cyclases using a fission yeast platform: a pilot screen against the NCATS LOPAC library (AID 1347410);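 note: plate controls were DMSO vehicle for no effect and DPI positive control for full effect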
Procedure, shortened: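 Growth medium went into the plates first, then compounds were pinned (final up to 57 µM), then CHP2027 yeast were added. Plates were incubated overnight (18 h) at 30C in the dark, and GFP was measured by laser scanning cytometry.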

[7] = Validation qHTS assay for inhibitors of Activation Induced Cytidine Deaminase (AID): UDG Counterscreen signal (AID 1347427); note: 0% is about no effect
Procedure, shortened: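 Counterscreen read of UDG activity (2 U/mL, 4/3x) in the FRET deamination format with AID (1 uM, 4/3x), DJC20/DJC23 substrates (250 nM, 4x), 4 h at room temperature. NaOH stop, fluorescence at 560 ex/665 em.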

[8] = target: Single-stranded DNA cytosine deaminase (Homo sapiens) (UniProt Q9GZX7); experiment: Validation qHTS assay for inhibitors of Activation Induced Cytidine Deaminase (AID): AID signal (AID 1347429); note: % is set by controls: 0 for no effect and ±100 for the full control effect
Chain of Single-stranded DNA cytosine deaminase (Homo sapiens) (Q9GZX7 whole entry, looked up): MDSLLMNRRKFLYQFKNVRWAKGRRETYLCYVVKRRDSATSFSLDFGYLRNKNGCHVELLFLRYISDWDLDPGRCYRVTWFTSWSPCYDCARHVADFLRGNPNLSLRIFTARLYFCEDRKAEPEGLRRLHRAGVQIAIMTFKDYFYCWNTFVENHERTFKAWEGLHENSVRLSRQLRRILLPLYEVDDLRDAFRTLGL
Procedure, shortened: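 AID and UDG were combined and compounds added at final up to 114 uM, then DJC20/DJC23 FRET substrate was added for 4 hr at room temperature. NaOH was then added for 30 min before fluorescence was read at 540/590 nm.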

[9] = target: Calcium and integrin-binding protein 1 (Homo sapiens) (UniProt Q99828); experiment: Validation qHTS for Identification of Calcium Integrin Binding protein 1 (CIB1) Competitor (AID 1508618); note: % is set by controls: 0 for no effect and ±100 for the full control effect
Procedure, shortened: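 CIB1-GST (1 uM final) incubated 15 min at room temperature with compounds (up to 114 uM), then FITC-labelled alphaIIb peptide (100 nM) added. FP read (Ex 480/Em 540) after 15 min, pH 7.4 buffer containing 5 mM CaCl2.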

[10] = target: Calcium and integrin-binding protein 1 (Homo sapiens) (UniProt Q99828); experiment: Confirmatory qHTS for Identification of Calcium Integrin Binding Protein 1 (CIB1) Competitor (AID 1508617); note: % is set by controls: 0 for no effect and ±100 for the full control effect; nearly all actives have a fitted effect of over 65% in size
Procedure, shortened: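 Compounds at up to 114 uM final met 1 uM GST-tagged CIB1 for 15 min at room temperature (HEPES pH 7.4, 5 mM CaCl2). FITC-labelled alphaIIb peptide, 100 nM, added; polarization read after 15 min more.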

[11] = Counterscreen qHTS for small molecule stabilizers of the endoplasmic reticulum resident proteome: GLuc-NoTag assay (AID 1508627);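 note: SH-SY5Y cells given compound then 100 nM thapsigargin to empty ER calcium; series mostly up to about 76 µM; 0% = thapsigargin alone and -100% = DMSO vehicle control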
Procedure, shortened: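 SH-SY5Y cells stably expressing constitutively secreted GLuc without SERCaMP tag, exposed to compound for 19 hr, then to 100 nM thapsigargin for 4 hr at 37C. Medium luciferase was read by coelenterazine luminescence without lysis.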

COc1cc2[nH]c(=O)[nH]c(=O)c2cc1OC
inactive: Potency [1] | outcome [2] | outcome [3] | outcome [4] | outcome [5]

Cn1cc[nH]c1=S
inactive: Potency [1] | outcome [2] | outcome [3] | outcome [4] | outcome [5]

COc1ccc2cc1Oc1cc3c(cc1OC)CC[N+](C)(C)[C@H]3Cc1ccc(cc1)Oc1c(OC)c(OC)cc3c1[C@@H](C2)[N+](C)(C)CC3
inactive: Potency [1] | outcome [2] | outcome [3] | outcome [4] | outcome [5]

CCCCC/C(C=O)=C\c1ccccc1
inactive: Potency [1] | outcome [2] | outcome [3] | outcome [4] | outcome [5]

CC(C)(C)C(=O)C(Oc1ccc(Cl)cc1)n1ccnc1 (stereo unspecified)
inactive: Potency [1] | outcome [2] | outcome [3] | outcome [4] | outcome [5]

COc1cc(C(=O)N2CCOCC2)cc(OC)c1OC
inactive: Potency [1] | outcome [2] | outcome [3] | outcome [4] | outcome [5]

NS(=O)(=O)c1cc2c(cc1Cl)NC(CSCc1ccccc1)=NS2(=O)=O
inactive: Potency [1] | outcome [2] | outcome [3] | outcome [4] | outcome [5]

CC1(C)CO[C@@H](CC(=O)O)CN1
inactive: Potency [1] | outcome [2] | outcome [3] | outcome [4] | outcome [5]

O=C1OC(OC(=O)c2cccnc2Nc2cccc(C(F)(F)F)c2)c2ccccc21 (stereo unspecified)
inactive: Potency [1] | outcome [2] | outcome [3] | outcome [4] | outcome [5]

Cc1cc2c(cc1S(N)(=O)=O)S(=O)(=O)CCC2
inactive: Potency [1] | outcome [2] | outcome [3] | outcome [4] | outcome [5]

Cc1cccc(Nc2cc(Cl)nc(SCC(=O)O)n2)c1C
inactive: Potency [1] | outcome [2] | outcome [3] | outcome [4] | outcome [5]

CC1=C(C/C=C(\C)CCC[C@H](C)CCC[C@H](C)CCCC(C)C)C(=O)c2ccccc2C1=O
inactive: Potency [1] | outcome [2] | outcome [3] | outcome [4] | outcome [5]

NCC(=O)CCC(=O)O
inactive: Potency [1] | outcome [2] | outcome [3] | outcome [4] | outcome [5]

CC1(C)OC(=O)NC1=O
inactive: Potency [1] | outcome [2] | outcome [3] | outcome [4] | outcome [5]

CC1(C)Oc2ccc(C#N)cc2[C@@H](N2CCCC2=O)[C@@H]1O
inactive: Potency [1] | outcome [2] | outcome [4] | outcome [5]

NC(=O)N/N=C/c1ccc([N+](=O)[O-])o1
inactive: Potency [1] | outcome [2] | outcome [4] | outcome [5]

Cc1cccc(C)c1NC(=O)CN(CC(=O)O)CC(=O)O
inactive: Potency [1] | outcome [2] | outcome [4] | outcome [5]

C[C@]12CC[C@@H]3c4ccc(O)cc4CC[C@H]3[C@@H]1CC[C@@H]2OC(=O)CCC1CCCC1
inactive: Potency [1] | outcome [2] | outcome [4] | outcome [5]

Oc1ccc(C(O)CNCCCCCCNCC(O)c2ccc(O)c(O)c2)cc1O (stereo unspecified)
inactive: Potency [1] | outcome [2] | outcome [4] | outcome [5]

COc1ccccc1O
inactive: Potency [1] | outcome [2] | outcome [4] | outcome [5]

COC(=O)C1=C(C)NC(C)=C(C(=O)OC)C1c1ccccc1[N+](=O)[O-]
inactive: outcome [6] | outcome [2] | Potency [7] | Potency [8] | outcome [4] | outcome [5]

CC(C)NC[C@H](O)c1ccc(O)c(O)c1
inactive: outcome [6] | Potency [7] | Potency [8] | outcome [4] | outcome [9]

O=C(O)c1ccccc1-c1ccc(C(F)(F)F)cc1
inactive: Potency [1] | outcome [2] | outcome [5]

O=C1NC(=O)[C@@]2(CCOc3ccc(F)cc32)N1
inactive: outcome [6] | outcome [2] | outcome [4] | outcome [9] | outcome [5]

COC(=O)[C@H]1[C@H]2C[C@@H]3c4[nH]c5cc(OC)ccc5c4CCN3C[C@H]2C[C@@H](OC(=O)COc2ccc(OC)cc2)[C@@H]1OC
inactive: Potency [1] | outcome [2] | outcome [4] | outcome [5]

CC(=O)NC(Cc1ccccc1)C(=O)O (stereo unspecified)
inactive: outcome [2] | outcome [3] | outcome [4] | Potency [10] | outcome [5]

O=Cc1ccccc1C=O
inactive: Potency [1] | outcome [2] | outcome [4] | outcome [5]

c1ccc(CN(CC2=NCCN2)c2ccccc2)cc1
inactive: Potency [1] | outcome [2] | outcome [4]

Cc1c(O)cccc1C(=O)N[C@@H](CSc1ccccc1)[C@H](O)CN1C[C@H]2CCCC[C@H]2C[C@H]1C(=O)NC(C)(C)C
inactive: outcome [6] | outcome [2] | outcome [3] | outcome [4] | outcome [9] | outcome [5]

C[C@@H]1CC[C@@]2(OC1)O[C@H]1C[C@H]3[C@@H]4CC[C@H]5C[C@@H](O)CC[C@]5(C)[C@H]4CC(=O)[C@]3(C)[C@H]1[C@@H]2C
inactive: activity change, negative = inhibition [1] -0.255% [at 3.83 µM] | activity change, negative = inhibition [2] 12.5% [at 6.17 µM] | activity change, negative = inhibition [3] 1.62% [at 4.81 µM] | activity change, negative = inhibition [5] -1.41% [at 12.4 µM]

CN1CCCCC1CCN1c2ccccc2Sc2ccc(S(C)=O)cc21 (stereo unspecified)
inactive: Potency [1] | outcome [2] | outcome [4] | outcome [5] | Potency [11]

O=C1c2c(O)cccc2Cc2cccc(O)c21
inactive: Potency [1] | outcome [2] | outcome [4] | outcome [5]

O=S(=O)(O)c1cc(I)c(O)c2ncccc12
inactive: Potency [1] | outcome [2] | outcome [4] | outcome [5]

C[C@H](N)[C@H](O)c1cccc(O)c1
inactive: Potency [1] | outcome [2] | outcome [4] | outcome [5]

CC(=O)CCC(=O)O
inactive: Potency [1] | outcome [2] | outcome [4] | outcome [5]

Cc1cc2nc3c(=O)[nH]c(=O)nc-3n(C[C@H](O)[C@H](O)[C@H](O)CO)c2cc1C
inactive: Potency [1] | outcome [2] | outcome [4] | Potency [11]

NCCNCCNCCN
inactive: Potency [1] | outcome [2] | outcome [4]

NC(=O)NNc1ccccc1
inactive: Potency [1] | outcome [2] | outcome [4] | outcome [5]

Reference: PubChem BioAssay (NCATS)
